Screens from PubChem BioAssay.
DT40 TDP1 CPT = growth inhibition of DT40 Tdp1-/-;hTDP1 cells with camptothecin (screen for TDP1 inhibitors) | chicken DT40 Tdp1-/-;hTDP1 cells + 20 nM CPT, ATP luminescence, 48 h | Potency, µM (top dose mostly 46.2 µM), without a hit: at the top dose activity change, negative = growth inhibition, most hits filed as inhibitors | 12% of 420,000 active; note: potency is the fitted concentration of half-maximal effect; % is set by controls: 0 for no effect and ±100 for the full control effect; nearly all actives have a fitted effect of over 55% in size
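Chicken DT40 Tdp1-/- cells complemented with human TDP1, 400 cells/well, exposed to compounds plus 20 nM camptothecin for at least 48 h at 37 C; viability read as ATP content by CellTiter-Glo luminescence.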
TGFb SMAD3 inh = inhibitors of TGF-b signaling | HepG2 CAGA-GFP TGF-b/SMAD3 reporter, GFP fluorescence, 18 h; TGF-beta stimulated, 500 pg/mL final | Potency, µM (highest dose often 46.1 µM), inactives show at the top dose activity, negative = inhibition, usual class: inhibitors | 1.2% of 410,000 active | AID 588855; note: potency is the fitted concentration of half-maximal effect; % is set by controls: 0 for no effect and ±100 for the full control effect; nearly all actives have a fitted effect of over 65% in size
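Per well, imaged GFP fluorescence of HEPG2 CAGA-GFP cells gives the signal; cells get compound, then TGF-beta (500 pg/mL final), 18 h at 37 degrees C; %Activity versus -TGF-beta and +DMSO controls.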
TDP1 block = TDP1 (human) enzyme inhibition | Q9NUW8 | recombinant TDP1, AlphaScreen DNA substrate cleavage | Potency, µM (doses to about 130 µM), without a hit: at the top dose activity change, negative = inhibition, actives largely listed as inhibitors | 0.28% of 350,000 active; note: potency is the fitted concentration of half-maximal effect; % is set by controls: 0 for no effect and ±100 for the full control effect; nearly all actives have a fitted effect of over 40% in size
Target sequence (Q9NUW8 whole entry, looked up): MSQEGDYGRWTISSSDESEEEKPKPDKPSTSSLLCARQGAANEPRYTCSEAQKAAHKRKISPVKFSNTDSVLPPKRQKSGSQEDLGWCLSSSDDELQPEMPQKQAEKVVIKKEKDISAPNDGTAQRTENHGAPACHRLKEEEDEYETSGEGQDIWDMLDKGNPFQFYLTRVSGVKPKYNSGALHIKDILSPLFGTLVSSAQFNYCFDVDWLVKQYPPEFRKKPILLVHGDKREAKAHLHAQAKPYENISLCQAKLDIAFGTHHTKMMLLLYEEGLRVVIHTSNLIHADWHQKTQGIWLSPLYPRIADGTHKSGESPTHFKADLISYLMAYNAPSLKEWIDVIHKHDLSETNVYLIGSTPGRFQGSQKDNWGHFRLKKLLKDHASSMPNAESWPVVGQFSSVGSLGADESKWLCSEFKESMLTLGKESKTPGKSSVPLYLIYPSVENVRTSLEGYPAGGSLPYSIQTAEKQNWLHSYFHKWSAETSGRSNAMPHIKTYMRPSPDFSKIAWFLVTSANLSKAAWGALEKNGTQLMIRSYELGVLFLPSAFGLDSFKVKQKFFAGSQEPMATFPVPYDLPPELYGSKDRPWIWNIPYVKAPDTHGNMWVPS
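Here, a 5' biotin and 3' phosphotyrosine-FITC DNA oligonucleotide reports Tdp1 activity: intact substrate bridges AlphaScreen beads, while cleavage leaves a 3' phosphate and drops signal. All incubations at room temperature.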
HepG2 viability = kills HepG2 cells in TGF-b inhibitor counter-screen | HepG2 CAGA-GFP viability, ATP luminescence, 18 h | Potency, µM (titrated, usually from 46.1 µM), for the others: at the top dose activity change, negative = cytotoxicity, actives largely listed as cytotoxic | 0.76% of 410,000 active | AID 588856; note: potency is the fitted concentration of half-maximal effect
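HepG2 CAGA-GFP cells (1000/well, DMEM with 1% FBS) received compound, then TGF-beta at 500 pg/mL final, and were incubated 18 hours at 37 degrees C. Viability was read by CellTiter-Glo luminescence. Media-only wells were set as complete cell-killing and DMSO as no toxicity.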
TDP1 cell noCPT = qHTS for Inhibitors of human tyrosyl-DNA phosphodiesterase 1 (TDP1): qHTS in cells in absence of CPT. DT40 Tdp1-/- hTDP1 cells, no CPT, ATP luminescence, 48 h. Potency, µM (highest dose often 46.2 µM), without a hit: at the top dose activity change, negative = growth inhibition, most hits filed as inhibitors. 15% of 420,000 active. AID 686978, 2013; note: potency is the fitted concentration of half-maximal effect; % is set by controls: 0 for no effect and ±100 for the full control effect; nearly all actives have a fitted effect of over 55% in size
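Growth of hTDP1-complemented DT40 Tdp1-knockout cells is measured by ATP luminescence after at least 48 hr compound exposure at 37 °C, with DMSO substituting for the 20 nM CPT used in the parallel screen.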
IL-1B inflam inh = blocks inflammasome-driven IL-1 beta release; THP-1 LPS/ATP IL-1B secretion, AlphaLISA, 16 h; hits give low values; activity change, % at 57.5 µM; 4.7% of 360,000 active; AID 743279; in the data active = activity change below about -50%; inconclusive = mostly about -30% to -49%; note: % is set by controls: 0 for no effect and ±100 for the full control effect
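Secreted IL-1B measured by AlphaLISA bead assay after 16 h compound exposure of THP-1 cells; compounds (final up to 57.5 uM) added 1 h before LPS (250 ng/mL) and ATP (1.25 mM) stimulation; lower signal means less secretion.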
An asterisk follows results filed as active; ? = inconclusive; · = no result shown; [ ] = another dose, or the depositor's remark. Rows were chosen to be rich in hits. Some 18% of all compounds tested hit in one or more screens of this group. Unless noted, calls come from the whole dose curve; as a rule, active = well fitted curve in the direction sought with a large enough effect; inconclusive = small, poorly fitted or top-dose-only effect, or another doubt; inactive = no such curve, though single readings can be large; an effect the other way counts as inactive or inconclusive.

SMILES	DT40 TDP1 CPT	TGFb SMAD3 inh	TDP1 block	HepG2 viability	TDP1 cell noCPT	IL-1B inflam inh
Cc1ccc(C)c(N2CCN(C(=O)c3ccc(Cn4c(=O)[nH]c5ccccc5c4=O)cc3)CC2)c1	?	?	9%	-20%	?	-16
O=C(/C=C/c1ccc(N2CCCCC2)c([N+](=O)[O-])c1)c1ccc(S(=O)(=O)N2CCCC2)cc1	9.2µM*	-26%	11%	-1%	9.2µM*	6
CC(C)CCn1c(=O)c2sccc2n2c(CCCC(=O)NCc3ccc(F)cc3)nnc12	18µM*	?	8%	-21%	?	·
CSc1nnc2c3ccccc3n(Cc3ccccc3)c2n1	?	-1%	4%	-25%	?	-15
O=[N+]([O-])c1ccc2nc(CO)[nH]c2c1	?	-15%	·	-22%	0.5µM*	·
O=C1CCN(CCc2ccccc2)CCN1CCO	4%	2%	·	8%	-12%	13
COc1ccccc1C(=O)COC(=O)/C(=C/c1ccccc1)NC(C)=O	5%	-11%	-1%	-2%	0%	4
N#CC1=C(N)SC(N)=C(C#N)C1c1cccc(O)c1	23µM*	28%	-5%	5%	?	10
CC(=O)Nc1ccccc1NC(=O)CN(C)S(=O)(=O)c1ccc(C)cc1	-15%	0%	2%	-5%	-14%	-6
NC(=O)C1(N2CCCCC2)CCN(Cc2ccc(Br)cc2)CC1	?	?	6%	-47%	16µM*	10
O=C(Nc1nc(COc2ccccc2)cs1)C1CCC1	23µM*	0%	3%[56.1 µM]	-4%	16µM*	?
COc1ccc(Nc2nc(OC)nc(OC)n2)cc1	1%	15%	·	-1%	-5%	3
COc1ccc2oc(C(=O)Nc3nc4ccc(S(C)(=O)=O)cc4s3)c(C)c2c1	?	3%	0%[0.505 µM]	-6%	16µM*	-52*
CCOC(=O)c1ccc(NC(=O)COC(=O)c2cn(CC)c3nc(C)ccc3c2=O)cc1	-2%	6%	5%	-9%	?	·
CC(=O)c1ccc(OCc2cc(C(=O)N3CCCCC3c3cccnc3)no2)cc1 (configuration not stated)	21µM*	-4%	5%	-16%	18µM*	?
CCOc1ccc(-n2ccnc2SCC(=O)Nc2cccc3ccccc23)cc1	?	-5%	8%	12%	?	·
COc1ccc(NC(=O)C2CCN(S(=O)(=O)c3ccc4c(c3)NC(=O)C(C)S4)CC2)cc1 (configuration not stated)	?	?	0%	-11%	?	44
Cc1cccc(NC(=O)c2cc3c(=O)n4ccccc4nc3s2)c1	?	5%	79µM*	-3%	?	13
COc1ccc(C2=NN(C(=O)c3cccs3)C(c3ccc(OC)cc3)C2)cc1 (configuration not stated)	?	?	3%	-22%	18µM*	?
COc1ccc(CN2CCN(c3ccccn3)CC2)c(OC)c1C	?	?	1%	-44%	13µM*	0
Cc1ccc(N2CCCn3c2nc2c3c(=O)n(CC(=O)OCc3ccccc3)c(=O)n2C)cc1C	·	·	-2%	·	·	·
O=c1[nH]c(O)c(N=Nc2ccc(Cl)c(S(=O)(=O)Nc3ccccc3Cl)c2)c(=O)[nH]1	-5%	5%	0%	-1%	2%	24
C=CCC1(C#N)C(SC)=NC2=C(C(=O)CC(C)(C)C2)C1c1ccc(Br)cc1 (configuration not stated)	?	?	8%	-7%	?	1
c1ccc(-c2nc(-c3cccs3)[nH]c2-c2ccccc2)cc1	?	?	2%	-9%	?	-3
Cc1cc(C)nc(N/N=C/c2ccccc2OCc2cccc(Br)c2)n1	?	?	8%	-26%	18µM*	-62*
SMILES	DT40 TDP1 CPT	TGFb SMAD3 inh	TDP1 block	HepG2 viability	TDP1 cell noCPT	IL-1B inflam inh
Cn1nc(C(=O)NNC(=O)COc2ccccc2)c2ccccc2c1=O	?	-4%	4%	-1%	-14%	21
COc1cc(C)c(NC(=S)Nc2ccc(C)c(Cl)c2)cc1OC	0%	10%	4%	-2%	-24%	-16
COc1ccccc1CNc1ncc(-c2ccccc2)n1C	26µM*	-9%	·	-55%	?	0
Cc1cc(/C=N/n2c(COc3ccccc3)nc3ccccc3c2=O)c(O)c([N+](=O)[O-])c1	16µM*	16µM*	14%	-19%	21µM*	40
O[C@H]1C[C@H](c2ccccc2)N(Cc2cccs2)C[C@@H]1n1cc(-c2ccc(F)cc2)nn1	23µM*	?	·	11µM*	23µM*	-79*
COc1ccc(CCNC(=O)CCNC(=O)c2ccc([N+](=O)[O-])cc2)cc1	-19%	0%	·	1%	-12%	8
COCCCN=C1NN=C(c2cc(C)n(-c3ccccc3)c2C)CS1	?	-1%	0%	-8%	16µM*	39
O=C(O)c1cc(-c2ccc(/C=N/N3C(=O)C4C5C=CC(C6CC56)C4C3=O)o2)ccc1Cl (configuration not stated)	13%	10%	?	-2%	3%	31
CCCN1C(=O)c2cccc3c(N4CCCCC4)ccc(c23)C1=O	?	51%	-6%	-14%	?	76
COc1ccc(N2CCN(C(=O)c3cccc(Br)c3)CC2)c([N+](=O)[O-])c1	23µM*	?	8%	-7%	16µM*	?
